# Laboratory results reported in ChEMBL document CHEMBL1961873, “Compounds: GSK PKIS; Assays: Nanosyn kinase panel” (2012).
# Columns and labels:
# [1] = biological target: CDK3/Cyclin E (Homo sapiens) (UniProt P24864+Q00526); conditions: at 1 µM;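 note: each figure is a mean percent inhibition of the CDK3/cyclin E complex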
# [2] = biological target: Cyclin-dependent kinase 4 (Homo sapiens) (UniProt P11802); conditions: at 0.1 µM
# [3] = biological target: Cyclin-dependent kinase 4 (Homo sapiens) (UniProt P11802); conditions: at 1 µM
# [4] = biological target: Cyclin-dependent kinase 5 (Homo sapiens) (UniProt Q00535); conditions: at 0.1 µM
# Cyclin-dependent kinase 5 (Homo sapiens), sequence (Q00535 whole entry, looked up): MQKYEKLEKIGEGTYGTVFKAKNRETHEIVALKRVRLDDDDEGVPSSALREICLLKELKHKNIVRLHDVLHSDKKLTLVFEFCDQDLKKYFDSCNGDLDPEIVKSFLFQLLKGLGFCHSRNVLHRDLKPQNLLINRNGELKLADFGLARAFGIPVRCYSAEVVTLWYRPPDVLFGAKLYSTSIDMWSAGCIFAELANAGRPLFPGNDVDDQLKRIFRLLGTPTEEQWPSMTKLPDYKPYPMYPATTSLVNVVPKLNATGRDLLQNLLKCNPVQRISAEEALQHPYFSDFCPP
# [5] = biological target: Cyclin-dependent kinase 5 (Homo sapiens) (UniProt Q00535); conditions: at 1 µM
# [6] = biological target: Cyclin-dependent kinase 6 (Homo sapiens) (UniProt Q00534); conditions: at 0.1 µM
# Cyclin-dependent kinase 6 (Homo sapiens), sequence (Q00534 whole entry): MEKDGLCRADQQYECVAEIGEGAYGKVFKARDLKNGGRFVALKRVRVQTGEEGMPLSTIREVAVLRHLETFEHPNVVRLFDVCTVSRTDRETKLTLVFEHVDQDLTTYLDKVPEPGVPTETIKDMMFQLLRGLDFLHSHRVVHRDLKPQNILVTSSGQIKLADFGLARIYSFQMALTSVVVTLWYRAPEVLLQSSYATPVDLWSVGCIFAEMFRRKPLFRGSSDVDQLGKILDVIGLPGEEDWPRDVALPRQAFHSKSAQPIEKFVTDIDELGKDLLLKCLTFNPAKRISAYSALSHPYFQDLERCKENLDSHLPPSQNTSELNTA
# [7] = biological target: Cyclin-dependent kinase 6 (Homo sapiens) (UniProt Q00534); conditions: at 1 µM
# [8] = biological target: Dual specificity protein kinase CLK2 (Homo sapiens) (UniProt P49760); conditions: at 0.1 µM
# Dual specificity protein kinase CLK2 (Homo sapiens), sequence (P49760 whole entry, looked up): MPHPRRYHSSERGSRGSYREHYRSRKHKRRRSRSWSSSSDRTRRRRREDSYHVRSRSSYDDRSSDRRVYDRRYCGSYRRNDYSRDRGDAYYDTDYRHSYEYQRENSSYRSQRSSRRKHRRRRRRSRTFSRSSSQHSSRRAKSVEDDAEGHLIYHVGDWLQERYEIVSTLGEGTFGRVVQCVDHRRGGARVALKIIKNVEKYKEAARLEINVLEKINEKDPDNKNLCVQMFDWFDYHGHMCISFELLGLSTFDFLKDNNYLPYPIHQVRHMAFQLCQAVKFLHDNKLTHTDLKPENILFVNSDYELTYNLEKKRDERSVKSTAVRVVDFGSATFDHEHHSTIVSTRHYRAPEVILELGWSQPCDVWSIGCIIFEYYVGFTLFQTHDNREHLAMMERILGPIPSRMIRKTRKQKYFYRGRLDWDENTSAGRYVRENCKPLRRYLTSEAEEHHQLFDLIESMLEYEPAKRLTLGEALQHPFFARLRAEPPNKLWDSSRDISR
# [9] = biological target: Dual specificity protein kinase CLK2 (Homo sapiens) (UniProt P49760); conditions: at 1 µM
# [10] = biological target: Dual specificity protein kinase CLK3 (Homo sapiens) (UniProt P49761); conditions: at 0.1 µM
# Dual specificity protein kinase CLK3 (Homo sapiens), sequence (P49761 whole entry, looked up): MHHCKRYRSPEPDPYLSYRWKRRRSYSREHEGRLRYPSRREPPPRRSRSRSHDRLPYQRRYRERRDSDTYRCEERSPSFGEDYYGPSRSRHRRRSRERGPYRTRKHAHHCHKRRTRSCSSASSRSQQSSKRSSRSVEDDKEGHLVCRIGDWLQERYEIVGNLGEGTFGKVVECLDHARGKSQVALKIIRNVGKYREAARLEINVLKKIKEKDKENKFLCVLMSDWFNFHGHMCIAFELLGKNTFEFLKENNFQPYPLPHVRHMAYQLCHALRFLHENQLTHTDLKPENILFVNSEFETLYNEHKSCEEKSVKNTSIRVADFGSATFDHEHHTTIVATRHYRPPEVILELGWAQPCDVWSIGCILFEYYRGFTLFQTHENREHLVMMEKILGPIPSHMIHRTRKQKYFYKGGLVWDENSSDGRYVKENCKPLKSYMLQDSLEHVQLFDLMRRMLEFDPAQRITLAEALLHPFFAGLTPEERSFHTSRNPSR
# CDK3/Cyclin E (Homo sapiens), sequence (P24864 whole entry, looked up): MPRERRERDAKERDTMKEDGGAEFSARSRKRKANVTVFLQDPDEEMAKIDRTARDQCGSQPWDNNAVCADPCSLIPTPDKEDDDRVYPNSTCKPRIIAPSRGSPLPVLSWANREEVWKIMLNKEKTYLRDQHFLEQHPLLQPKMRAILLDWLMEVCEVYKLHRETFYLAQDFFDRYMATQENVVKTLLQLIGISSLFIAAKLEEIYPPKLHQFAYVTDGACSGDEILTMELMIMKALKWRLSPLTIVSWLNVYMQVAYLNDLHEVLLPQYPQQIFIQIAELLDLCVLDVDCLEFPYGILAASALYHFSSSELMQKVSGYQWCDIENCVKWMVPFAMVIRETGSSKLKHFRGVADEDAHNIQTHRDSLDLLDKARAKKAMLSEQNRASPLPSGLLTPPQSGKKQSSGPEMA
# CDK3/Cyclin E (Homo sapiens), sequence (Q00526 whole entry, looked up): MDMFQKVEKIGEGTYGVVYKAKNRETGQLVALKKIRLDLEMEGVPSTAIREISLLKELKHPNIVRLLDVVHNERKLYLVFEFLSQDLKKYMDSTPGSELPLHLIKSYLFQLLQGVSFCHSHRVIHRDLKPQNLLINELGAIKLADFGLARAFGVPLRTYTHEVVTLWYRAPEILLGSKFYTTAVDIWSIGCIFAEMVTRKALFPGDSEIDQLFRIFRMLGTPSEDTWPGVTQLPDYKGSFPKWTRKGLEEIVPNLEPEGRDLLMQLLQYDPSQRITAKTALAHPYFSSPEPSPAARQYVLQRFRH
# Cyclin-dependent kinase 4 (Homo sapiens), sequence (P11802 whole entry): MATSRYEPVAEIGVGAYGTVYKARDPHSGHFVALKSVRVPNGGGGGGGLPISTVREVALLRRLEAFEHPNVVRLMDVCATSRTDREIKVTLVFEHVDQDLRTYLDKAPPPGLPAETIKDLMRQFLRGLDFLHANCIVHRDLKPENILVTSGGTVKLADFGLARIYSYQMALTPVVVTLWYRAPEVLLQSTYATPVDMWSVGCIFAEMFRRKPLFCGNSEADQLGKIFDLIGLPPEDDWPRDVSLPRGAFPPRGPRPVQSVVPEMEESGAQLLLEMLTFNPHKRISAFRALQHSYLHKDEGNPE
Structure (SMILES),inhibition [1] [%],inhibition [2] [%],inhibition [3] [%],inhibition [4] [%],inhibition [5] [%],inhibition [6] [%],inhibition [7] [%],inhibition [8] [%],inhibition [9] [%],inhibition [10] [%]
COc1cccc(-n2nc(C)c3c(N/N=C(\C)c4ccncc4)ncnc32)c1,-0.83,0.53,2.41,0.97,5.69,-2.27,0.77,-2.05,0.8,-1.02
Cc1ccc2c(-c3ccnc(Nc4ccc5c(c4)OCCO5)n3)c(-c3ccc(C(F)(F)F)cc3)nn2n1,-3.94,0.65,1.74,0.21,1.41,-0.74,-1.75,1.25,-0.4,1.41
NS(=O)(=O)c1cccc(Nc2cc(-c3ccc(F)cc3)n[nH]2)c1,36.7,1.88,10,5.52,31.4,10.5,52.5,1.65,1,1.43
COc1ccc(-c2nn3ncccc3c2-c2ccnc(Nc3cccc(C(F)(F)F)c3)n2)cc1,-2.93,1.42,3.64,0.07,1.77,-1.93,-0.66,0.06,-1.44,-0.4
Cc1cc(Cl)cc2c1NC(=O)C2=NNc1ccc(S(N)(=O)=O)cc1,-0.36,0.78,3.56,0.57,2.28,2.2,3.46,0.86,2.34,0.9
COC(=O)c1cncc(/C=C/c2c(C)cc(O)cc2C)c1,-1.29,2.45,3.9,1.02,3.28,4.33,4.14,-0.85,2.84,2.11
COc1cccc(-n2ncc3c(N/N=C/c4ccc(C)cc4)ncnc32)c1,-1.25,3.51,7.43,2.17,6.59,-2.39,-0.54,-0.41,6.42,1.22
COc1cc2ncn(-c3cc(OCc4ccccc4S(C)(=O)=O)c(C#N)s3)c2cc1OC,2.11,3.64,3.7,1.86,3.42,6.66,3.82,0.22,10.8,2.39
COc1ccc2ncnc(Nc3ccc(OCc4ccccc4)cc3)c2c1,-1.97,0.76,0.15,0.36,0.72,-0.31,1.08,1.07,0.25,0.35
CN1CCN(C(=O)c2ccc(NC(=O)Nc3ccc(N(C)c4ccnc(Nc5ccc(CS(C)(=O)=O)cc5)n4)cc3)cc2)CC1,2.12,2.05,5.68,1.54,8.48,-6.28,3.8,0.17,3.57,0.18
Cc1ccc2c(c1)/C(=N/Nc1ccc(S(N)(=O)=O)cc1)C(=O)N2,57.3,1.36,16.9,9.16,45.2,-2.12,36.9,1.98,3.06,-1.33
Nc1nccc(C#Cc2cncnc2Nc2ccc(OCc3cccc(F)c3)c(Cl)c2)n1,0.78,3.03,4.61,1.09,1.9,3.61,2.5,2.79,14.2,1.85
CCS(=O)(=O)c1ccc(OC)c(Nc2ncc(-c3cccc(OC)c3)o2)c1,3.18,1.8,3.35,0.02,1.71,3.87,5.07,34.8,86,2.36
Cc1cc(-c2ccccn2)cc(C)c1/C=C/c1cncc(-c2nn[nH]n2)c1,-2.71,6.05,8.73,3.27,5.72,1.94,5.55,0.95,1.77,0.5
Nc1ccc(C#Cc2cncnc2Nc2ccc(OCc3cccc(F)c3)c(Cl)c2)cc1,-1.01,1.19,3.75,0.23,1.65,-2.6,0.37,0.14,-1.31,0.75
Nc1nccc(-c2c(-c3ccc(F)cc3)nn3cc(C(F)(F)F)ccc23)n1,-2.57,0.37,1.03,0.43,-0.54,-0.93,-0.06,1.36,-2.43,-0.16
CCn1c(-c2nonc2N)nc2ccc(F)cc21,-3.51,1.9,2.11,0.58,0.39,1.33,2.18,2.5,0.59,2.12
O=C1Nc2ccc(-c3cccnc3)cc2C1=Cc1cc(Br)c(O)c(Br)c1,2.98,3.31,3.8,1.01,1.79,5.85,6.68,32.2,84.6,7.23
CN(C)CCCn1c(-c2nonc2N)nc2cnccc21,-0.71,3.12,4.13,1.36,1.99,-4.78,1.95,2.66,2.51,1.05
CS(=O)(=O)CCNCc1nc(-c2ccc3ncnc(Nc4ccc(OCc5cccc(C(F)(F)F)c5)cc4)c3c2)cs1,-0.52,4.15,3.83,0.46,-0.01,-2.37,3.31,-2.75,1.02,0.04
CCn1c(-c2nonc2N)nc2c(C#CC(C)(C)O)nc(OCCNC)cc21,-2.48,5.94,6.73,1.64,1.77,-0.39,-2.07,1.52,3.81,-0.84
COC(=O)Nc1nc2cc(Oc3ccc(NC(=O)Nc4cccc(Br)c4)cc3)ccc2[nH]1,-4.35,2.4,2.61,0.44,1.22,-3.24,0.22,0.85,1.48,1.73
COc1cccc(-n2ncc3c(N/N=C/c4ccc(S(C)(=O)=O)cc4)ncnc32)c1,20.8,0.01,20.4,21,59.2,0.78,25.6,8.7,18.4,-0.53
O=C1Nc2ccccc2/C1=C/Nc1ccc2[nH]c(=O)[nH]c2c1,8.57,3.34,11.3,3.13,24.1,18.1,59,6.03,30.4,1.23
NC(=O)c1sc(-n2cnc3ccccc32)cc1OCc1ccccc1Br,0.26,6.61,8.04,3.59,8.58,-3.6,-1.95,1.89,5.2,0.83
COc1cc(/C=N/Nc2ncnc3c2cnn3C(C)C)ccc1O,27.6,3.37,18.7,10.4,46.2,-4.82,9.96,3.4,23.2,5.21
NS(=O)(=O)c1ccc(NC=C2C(=O)Nc3ccc4ncsc4c32)cc1,97.8,46.4,71.3,68.2,74.7,52.8,77.7,28.3,80,3.57
Cc1cc(O)cc(C)c1/C=C/c1cncc(C(=O)N(C)C)c1,0.31,2.02,5.17,1.19,4.55,-1.04,3.9,2.35,2.69,-0.01
